# From PubChem BioAssay AID602449 (Sanford-Burnham Center for Chemical Genomics, 2012)
# In all, about 360,000 compounds went through this assay and about 5,000 (1.4%) were called active. This is one part of a sample in which actives are shown more often than they occur.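 The calls were made as follows: active = inhibition of 50% or more, scaled per plate between neutral and stimulator controls; inactive = the rest.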
# Test: blockers of Ca2+-induced mitochondrial swelling – biochemical, isolated mouse mitochondria, absorbance, primary screen (AID 602449);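 also: 0% = DMSO wells given calcium and 100% = 1 mM EGTA wells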
# Conditions: 30 min, at 10 µM, stronger effect = higher value
row,Structure (SMILES),inhibition
1,CCOc1ccc(C2SCC(=O)Nc3c2c(C)nn3C2CCOC(C)(C)C2)cc1 (stereo not given),0.4% (inactive)
2,CCCCC(=O)N/N=C/c1c(O)n(CCC2=CCCCC2)c(=O)[nH]c1=O,-4.5% (inactive)
3,CCCCCCN=C(CC)c1c(O)n(CCCC)c(=O)[nH]c1=O,79.8% (active)
4,O=C1C2CCN(CC2)C1(CO)CO,-0.5% (inactive)
5,CC(=O)NCC1=C(c2ccc3ccccc3c2)C[C@@H]2CC[C@H]1N2Cc1ccco1,-0.6% (inactive)
6,C=CCn1c(O)c(/C=N/N2CCOCC2)c(=O)[nH]c1=S,-1.7% (inactive)
7,CCCCC(=O)N/N=C/c1c(O)n(CC)c(=S)n(CC)c1=O,58% (active)
8,COc1ccc(C2NCc3ccc4c(c3-n3cccc32)OCO4)cc1OC (stereo not given),68% (active)
9,c1ccc(C2NCc3ccccc3-n3cccc32)cc1 (stereo not given),0.4% (inactive)
10,CCOc1cccc(=NC2CCCCC2)c2c(C)[nH]c(C)c12,62.7% (active)
11,CCC(=NCCCO)c1c(O)n(-c2ccc(OC)cc2)c(=O)[nH]c1=O,2.3% (inactive)
12,COc1c(O)ccc2c1-c1c3c(cc4c1C(C2)N(C)CC4)OCO3 (stereo not given),-0.5% (inactive)
13,O=C1/C(=C\c2ccc3c(c2)OCO3)N2CCC1CC2,-0.8% (inactive)
14,CCCCn1c(O)c(C(CC)=NCc2ccco2)c(=O)[nH]c1=O,-0.1% (inactive)
15,O=C(NCC1=C(c2ccc3ccccc3c2)C[C@@H]2CC[C@H]1N2Cc1ccco1)c1cccs1,-1.7% (inactive)
16,Cn1c(O)c(C=Nc2ccc3c(c2)CCC3)c(=O)n(C)c1=O,-1.3% (inactive)
17,C[C@H]1CN([C@@H](C)CO)C(=O)CCCn2nncc2CO[C@H]1CN(C)C(=O)Oc1ccccc1,0.9% (inactive)
18,O=C(Nc1cccc2ccccc12)N1CCC2(CC1)OCCO2,0.6% (inactive)

row,Structure (SMILES),inhibition
1,CSc1ccc(C(=O)C2CCCN(Cc3ccn[nH]3)C2)cc1 (stereo not given),1.7% (inactive)
2,O=c1c2ccccc2nc(-c2ccc(Cl)cc2Cl)n1-c1ccncc1,0.3% (inactive)
3,Cc1ccsc1C(=O)C1CCCN(Cc2ccc(O)cc2)C1 (stereo not given),0.1% (inactive)
4,O=C(CN1CCCCC1)Nc1ccc(Br)cc1C(=O)c1ccccc1Cl,1.1% (inactive)
5,Cc1cccc(-n2c(O)c(C=NC34CN5CN(CN(C5)C3)C4)c(=O)[nH]c2=O)c1,2.5% (inactive)
6,CCN(CC)CCOC(=O)c1cc2cc(COC)ccc2o1,-3.6% (inactive)
7,O=C(CCCn1c(=O)[nH]c2cc(Cl)ccc2c1=O)N1CCC2(CC1)OCCO2,1.1% (inactive)
8,CCN(CC)C(=O)c1ccc(NC(=O)c2sccc2-c2ccccc2)cc1,0.3% (inactive)
9,CC(=CCOc1ccc2ccc(=O)oc2c1)C1=CC(=O)C(C)(C)O1,1.5% (inactive)
10,COc1ccc(-c2nc(CS(=O)CC(=O)N3CCC4(CC3)OCCO4)c(C)o2)cc1 (stereo not given),1% (inactive)
11,COc1ccc2c(c1)[C@]13CCCCC1C(C2)N(C)CC3 (stereo not given in full),-3% (inactive)
12,CCCCCCCCCCCCn1ccc(=N)cc1,68.6% (active)
13,O=Cc1cn(Cc2ccc(F)cc2Cl)c2ccccc12,60.7% (active)
14,Cc1ccc(C2CN(C)CC2C(=O)c2ccc(F)cc2)cc1 (stereo not given),-0.4% (inactive)
15,Cn1c(O)c(C=NCCCC(=O)O)c(=O)n(C)c1=O,1.1% (inactive)
16,CC(Cc1ccccc1)NCCC(c1ccccc1)c1ccccc1 (stereo not given),104% (active)
17,Cc1ccnc(-n2c(C)cc(/C=C3\C(=O)NC(=S)N(C)C3=O)c2C)c1,6.4% (inactive)
